Screens (PubChem)
Tau fil binding = tau filament binding | P10636 | recombinant tau filaments, thioflavin S fluorescence, 15 h; filaments grown with octadecylsulfate alongside compound | Potency, µM (highest dose often 57.1 µM), for the others: top-dose activity change, negative = inhibition | hit rate 2% among 71,000;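 note: % is set by controls: 0 for no effect and ±100 for the full control effect; actives lower thioflavin S fluorescence by blocking filaments or displacing dye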
Target sequence (P10636 whole entry, looked up): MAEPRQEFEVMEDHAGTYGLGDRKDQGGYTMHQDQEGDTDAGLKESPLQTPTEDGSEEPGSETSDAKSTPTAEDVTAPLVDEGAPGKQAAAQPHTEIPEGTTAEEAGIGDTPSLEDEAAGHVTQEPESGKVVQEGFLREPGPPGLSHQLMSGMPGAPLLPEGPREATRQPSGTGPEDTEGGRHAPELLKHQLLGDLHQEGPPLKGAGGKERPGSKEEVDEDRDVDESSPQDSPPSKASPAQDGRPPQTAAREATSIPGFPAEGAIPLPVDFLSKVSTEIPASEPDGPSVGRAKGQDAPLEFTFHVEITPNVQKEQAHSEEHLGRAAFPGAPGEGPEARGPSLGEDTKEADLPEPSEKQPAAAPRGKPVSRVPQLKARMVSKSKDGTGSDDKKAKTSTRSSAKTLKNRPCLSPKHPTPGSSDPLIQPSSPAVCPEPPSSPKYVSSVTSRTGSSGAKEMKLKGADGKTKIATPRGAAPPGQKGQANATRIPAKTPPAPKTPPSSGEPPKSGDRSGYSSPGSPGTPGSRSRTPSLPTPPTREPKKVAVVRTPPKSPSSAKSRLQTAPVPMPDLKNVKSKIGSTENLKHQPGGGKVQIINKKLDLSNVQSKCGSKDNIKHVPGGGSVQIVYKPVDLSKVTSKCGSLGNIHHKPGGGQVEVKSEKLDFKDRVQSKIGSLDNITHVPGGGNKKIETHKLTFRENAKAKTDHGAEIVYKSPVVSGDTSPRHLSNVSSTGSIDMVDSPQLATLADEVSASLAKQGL
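His-tagged recombinant human tau (exons 2, 3 and 10 included), 1 uM, was induced to fibrillize by 30 uM sodium octadecylsulfate with compound present. After 15 h at 37 C, thioflavine S fluorescence (ex 450, em 510 nm) was read.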
HEK293 cAMP ctrl = parental HEK293 cAMP activation (counter-screen); parental HEK293 CNG cAMP sensor, membrane potential fluorescence; hit rate 2.5% among 73,000; Potency, µM (top dose mostly 57.1 µM), without a hit: at the top dose activation, hits mostly activators; AID 938; note: % of control where 0% means no effect; nearly all actives have a fitted effect of over 55% in size
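Counterscreen for endogenous-receptor signalling: CNG-channel HEK 293 cells report cAMP rise by membrane depolarization. After 60 min dye equilibration with 100 uM RO 20-1724, compounds incubated 30 min before bottom-read fluorescence at 590 nm.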
TSHR agonist = activates the human thyroid stimulating hormone receptor. P16473. HEK293-CNG-TSHR cells (CNG channel as cAMP sensor), membrane potential dye, cAMP. Potency, µM (top dose mostly 57.1 µM), for the others: at the top dose activation, most hits filed as activators. hit rate 0.48% among 73,000; active = well fitted activation curve with a large enough effect in the main read-out, with a control signal flat, not every such curve was filed as active; inconclusive = small, poorly fitted or top-dose-only effect, or a change in a side signal; inactive = no such curve, though single readings can be large or run the other way; % of control where 0% means no effect;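 note: the control signal comes from parental cells without the receptor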
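HEK 293 cells stably expressing TSHR and a cAMP-gated CNG channel; parental CNG-only cells as counterscreen. Cells preloaded 60 min with membrane potential dye plus 100 uM RO 20-1724, then compound 30 min; fluorescence read at 590 nm.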
ALOX15 inhib = blocks human 15-lipoxygenase activity. P16050. purified 15hLO-1, xylenol orange hydroperoxide absorbance. hit rate 1.4% among 74,000. Potency, µM (titrated, usually from 57.1 µM), for the others: at the top dose activity change, negative = inhibition, actives largely listed as inhibitors; note: % is set by controls: 0 for no effect and ±100 for the full control effect; nearly all actives have a fitted effect of over 55% in size
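Compounds were preincubated 15 min at room temperature with 40 nM purified human enzyme (25 mM Hepes pH 7.5, 0.01% Triton X-100); 50 uM arachidonic acid reacted 6 min. Fe-xylenol orange detection, 30 min, absorbance ratio 573/405 nm.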
PK Bst = modulators of Bacillus stearothermophilus pyruvate kinase; purified pyruvate kinase, luminescence ATP production; ribose 5-phosphate activator present at AC10; hit rate 1.2% among 51,000; Potency, µM; AID 361; in the data active = potency below about 11 µM; inconclusive = mostly about 12 µM to 25 µM;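 the screen sought inhibitors and activators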;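 note: scaled between full activation by ribose 5 phosphate and full inhibition by luteolin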
Luciferase inh = inhibitors of firefly luciferase. purified firefly luciferase, luminescence, 8 min. hit rate 2.2% among 72,000. Potency, µM (series often up to 57.1 µM), inactives show at the top dose activity change, negative = inhibition, actives largely listed as inhibitors. P08659; note: % is set by controls: 0 for no effect and ±100 for the full control effect; nearly all actives have a fitted effect of over 40% in size
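Titration-based qHTS; buffer 50 mM imidazole pH 7.2, 50 mM KCl, 7 mM MgCl2, 10 uM ATP, 0.01% Tween 20, 0.05% BSA; luciferase/luciferin detector mix added after compound; 8 min, ambient; luminescence.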
* = called active by the depositor; i = inactive; ? = inconclusive; · = no result shown; ! = repeats disagree; [ ] = another dose, or the depositor's remark. This is a sample that favours compounds with a hit; in the whole collection about 7.8% have one here. Unless noted, calls come from the whole dose curve; as a rule, active = well fitted curve in the direction sought with a large enough effect; inconclusive = small, poorly fitted or top-dose-only effect, or another doubt; inactive = no such curve, though single readings can be large; an effect the other way counts as inactive or inconclusive. Potency is the fitted concentration of half-maximal effect.

SMILES	Tau fil binding	HEK293 cAMP ctrl	TSHR agonist	ALOX15 inhib	PK Bst	Luciferase inh
CC(C)Oc1cccc(-c2cc(C(=O)N3CCN(S(C)(=O)=O)CC3)c3ccccc3n2)c1	-9%	5%	9%	0%	?	5µM*
Fc1ccc(-n2c(Cc3ccccc3)nnc2SCc2nc(-c3cccs3)no2)cc1	-16%	25µM*	?	-7%	>57	2%
Nc1c(N2CCCC2)cc(Cl)c2nonc12	20µM*	-29%	-58%	-18%	>57	-2%
CS(C)(=O)=O	·	·	·	-6%	·	·
O=C(NC1CCCCC1)C(c1cccs1)N(Cc1cccs1)C(=O)c1ccco1 (stereo not drawn)	389%	0.4µM*	?	-5%	>57	-3%
CN(C)c1ccc(-c2cncnc2-n2ccnc2)cc1	-16%	3%	1%	?	·	1%[2.29 µM]
O=C1C[C@@H](O)[C@@H](O)[C@H]2[C@@H]3C(=O)N(Cc4ccccc4)C(=O)[C@@H]3CC[C@H]12	·	?	?	11%[11.4 µM]	·	-1%[11.4 µM]
CNC1=C(Cl)C(=O)c2ccncc2C1=O	?	0%	2%	-15%	·	·
CCOC(=O)c1nn(-c2ccccc2)c(=O)c2c(N)scc12	-20%	-1%	-13%	5µM*	·	-12%
C[C@@]12CC(=O)[C@@H]3[C@@H](CCC4=CC(=O)CC[C@]43C)[C@@H]1CC=C2CC(=O)O	3%[11.4 µM]	6%[11.4 µM]	1%[11.4 µM]	-8%[11.4 µM]	·	-2%[11.4 µM]
CCn1nnc(NC(=O)c2ccc(C(C)(C)C)cc2)n1	-7%	11%	-11%	-1%	?	13µM*
COc1ccc(-n2c(=O)c(-c3ccc(Cl)cc3)nc3cnc(N(C)C)nc32)cc1	427%	9%[0.457 µM]	8%	-19%	·	-1%[11.4 µM]
Cc1ccc(C(=O)Cn2nnc(-c3ccccc3-n3cnnn3)n2)cc1	-6%	9%	8%	-1%	4.7*	0%
CC(CN1c2ccccc2Sc2ccccc21)N(C)C (stereo not drawn)	·	·	·	-19%	>26	-1%[25.5 µM]
Cc1noc(C)c1COC(=O)c1ccccc1Oc1ccccc1	-5%	32µM*	?	4%	>57	-1%
O=C(c1cccs1)c1ccc(-c2cccs2)s1	i	4%	-10%	3%	6.3*	5µM*
Brc1cc2c(cc1Cn1c(-c3cncs3)nc3ccccc31)OCO2	69%	7.9µM*	?	-18%	>57	0%
CC(=O)Oc1ccc(C(c2ccc(OC(C)=O)cc2)c2ccccn2)cc1	-7%	2.5µM*	?	4%	>11	3%[25.5 µM]
CC(NC(=O)CSc1n[nH]c(=O)n1C1CC1)C12CC3CC(CC(C3)C1)C2 (stereo not drawn)	-2%	8%	3%	4%	>57	3%
CC(CCC(=O)O)(c1cc(Br)c(O)c(Br)c1)c1cc(Br)c(O)c(Br)c1	2%[11.4 µM]	1.3µM*	?	-9%[11.4 µM]	·	4%[11.4 µM]
Cc1ccc(-c2nnc(CSc3nnc(COc4ccccc4)n3-c3ccccc3)o2)cc1	32%	25µM*	?	-15%	>57	7%
CN(C(=O)c1ccccc1)c1nc2ccccc2s1	6%	10%	10%	-11%	8.5*	6.3µM*
C#C[C@@]1(O)CC[C@@H]2[C@@H]3CCC4=CC(=O)CC[C@@H]4[C@H]3CC[C@]21C	3%[25.6 µM]	?	?	0%[25.6 µM]	·	2%[25.5 µM]
CN1CCN(c2ccncc2S(=O)(=O)N2CCN(C)CC2)CC1	-4%[11.4 µM]	0%[11.4 µM]	5%[11.4 µM]	13%[11.4 µM]	·	2%[11.4 µM]
COC(=O)N1CCC2(CC1)CCN(c1cccc(-c3ccccc3)c1)CC2	9%	-1%	-2%	-10%	·	-8%[11.4 µM]
SMILES	Tau fil binding	HEK293 cAMP ctrl	TSHR agonist	ALOX15 inhib	PK Bst	Luciferase inh
O=c1cnc2cnc(Oc3cccc(Cl)c3)nc2n1CCc1ccccc1	25µM*	?	?	-11%	·	-7%[11.4 µM]
C=C(CC)C(=O)c1ccc(OCC(=O)O)c(Cl)c1Cl	-9%	?	?	2%	>26	-1%[25.5 µM]
COc1cccc(Cn2c(=O)c(-c3ccc(Cl)cc3)nc3cncnc32)c1	25µM*	15%	-10%	-15%	·	-1%[11.4 µM]
COc1ccc2nc3cc(Cl)ccc3c(Nc3ccc(O)c(CN4CCN(C)CC4)c3)c2c1	0.25µM*	-31%[11.4 µM]	?	9%[11.4 µM]	·	-3%[11.4 µM]
O=c1[nH]c2sc3c(c2c(=O)n1Cc1ccccc1)CCC3	·	·	·	·	>26	-1%[25.5 µM]
C#CCNc1nc(C)nc2c1nnn2Cc1ccccc1F	28%	25%	1%	-4%	>57	-5%
CC(C)CCSc1nc2c(c(=O)[nH]c(=O)n2C)n1CCc1ccccc1	-5%	10µM*	?	-11%	>57	-5%
COc1cccc(Cn2c(=O)cnc3cnc(OC)nc32)c1	-12%	?	?	?	·	1%[11.4 µM]
Cc1cc2n(n1)C(c1ccco1)Nc1ccccc1-2 (stereo not drawn)	23%	6%	-1%[11.4 µM]	?	9.5*	-21%
O=C(O)c1cc(-c2ccccc2)nc2ccccc12	-6%	-4%	3%	1%	>26	-8%[25.5 µM]
Cc1cc(C(=O)Nc2nc3ccc(S(C)(=O)=O)cc3s2)c(C)o1	55%	?	?	-3%	·	2µM*
CCCCOn1c(C)c(C(=O)OCC)c2c3no[n+]([O-])c3ccc21	8%	7%	18%	-5%	>57	-1%
COc1ccccc1N(CC(=O)Nc1ccc2c(c1)OCO2)S(=O)(=O)c1ccccc1	7%	?	?	-19%	·	1%
O=C(NC1CCCCC1)C(c1ccccc1F)N(Cc1ccco1)C(=O)Cn1nnc2ccccc21 (stereo not drawn)	64%	20µM*	?	-4%	>57	1%
CN=c1scc(C)n1/N=C/c1ccc(O)cc1O	-20%	-12%	-12%	-15%	1.1*	4µM*
CC(C)C(CO)NC(=O)CC(=O)NC(CO)C(C)C (stereo not drawn)	-2%[11.4 µM]	7%[11.4 µM]	8%[11.4 µM]	-5%[11.4 µM]	·	2%
CN(C)c1nc(N)c(C(=O)N=C(N)N)nc1Cl	-12%	25µM*	?	-2%	·	-5%
Cc1cc(C(=O)Nc2cnn(Cc3ccc(Cl)cc3Cl)c2)no1	100%	11%	0%	-9%	9.2*	-2%
Cc1ccc(C(=O)NC2CCCCCC2)cc1N1CCCC1=O	2%	7%	-3%[11.4 µM]	5%	>57	1%
CN1Cc2cc(C(=O)c3cc(Cl)cc(CSc4ncccn4)c3O)cnc2NC1=O	16µM*	13%	16µM*	-18%	>57	-4%
COC(=O)c1ccc(-c2nc3ccc(C)cc3o2)cc1	5%	7%	8%	-2%	3.3*	?
CC1CN(c2oc(-c3ccco3)nc2S(=O)(=O)c2ccccc2)CC(C)O1 (stereo not drawn)	8%	27%	25µM*	-19%	>57	0%
COc1ccccc1N1CCN(S(=O)(=O)c2c(C)ccc3nsnc23)CC1	?	3%	24%	-9%	2.9*	1%
